Laboratory results reported in the supplement of paper PMC10849652.
Of roughly 8,800 targets only a part is listed; those with a hit were picked by preference. About 0.5% of all pairs of compound and target were hits.

Experiments:
Assay in all cases: log2 fold change, soluble protein after heating vs DMSO (PISA); higher = thermal stabilisation; K562 lysate, 10 uM; active = over 0.2 and 3.5 SD of the protein, either way, in both replicates (recomputed)
alvocidib = compound: CN1CC[C@H](c2c(O)cc(O)c3c(=O)cc(-c4ccccc4Cl)oc23)[C@H](O)C1 [alvocidib]
Method in brief: (§1)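 Thermal stability, expressed as log-two fold change relative to solvent controls, is given from duplicates. Crude K562 extract in PBS pH 7.4 with 1 mM MgCl2, at 1 mg/mL protein, was treated with 10 μM compound for 30 min and heated in aliquots for 3 min across 48°C-58°C. After pooling, adjustment to 0.5% NP-40 at 4°C and centrifugation at 21,000xg for 90 min, supernatant protein was measured by TMTpro 16plex LC-MS/MS with channel sums equalised.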

Tubastatin A = compound: CN1CCc2c(c3ccccc3n2Cc2ccc(C(=O)NO)cc2)C1 [Tubastatin A]
Method in brief: as §1

[1] = compound: CNC(=O)C1=CC=CC=C1NC2=NC(=NC=C2Cl)NC3=C(C=C(C=C3)N4CCOCC4)OC
Method in brief: as §1

defactinib = compound: CNC(=O)c1ccc(Nc2ncc(C(F)(F)F)c(NCc3nccnc3N(C)S(C)(=O)=O)n2)cc1 [defactinib]
Method in brief: as §1

[2] = compound: CNc1nc(-c2ccc3c(N)n[nH]c3c2)cc(N2C[C@@H](C(=O)NC3CCCCC3)CC[C@H]2C)n1
Method in brief: as §1

encorafenib = compound: COC(=O)N[C@@H](C)CNc1nccc(-c2cn(C(C)C)nc2-c2cc(Cl)cc(NS(C)(=O)=O)c2F)n1 [encorafenib]
Method in brief: as §1

[3] = compound: COC(=O)[C@H](CCSC)NC(=O)C1=C(C=C(C=C1)NC[C@H](CS)N)C2=CC=CC=C2
Method in brief: as §1

alisertib = compound: COc1cc(Nc2ncc3c(n2)-c2ccc(Cl)cc2C(c2c(F)cccc2OC)=NC3)ccc1C(=O)O [alisertib]
Method in brief: as §1

[4] = compound: COc1cc2nc(-c3cc(F)ccc3O)nc(N[C@@H]3CNC[C@H]3C(C)(C)O)c2cc1OC
Method in brief: as §1

gefitinib = compound: COc1cc2ncnc(Nc3ccc(F)c(Cl)c3)c2cc1OCCCN1CCOCC1 [gefitinib]
Method in brief: as §1

Measured: log2 fold change

MAPKAPK2 (UniProt P49137)
Sequence of UniProt P49137 (P49137 whole entry, looked up): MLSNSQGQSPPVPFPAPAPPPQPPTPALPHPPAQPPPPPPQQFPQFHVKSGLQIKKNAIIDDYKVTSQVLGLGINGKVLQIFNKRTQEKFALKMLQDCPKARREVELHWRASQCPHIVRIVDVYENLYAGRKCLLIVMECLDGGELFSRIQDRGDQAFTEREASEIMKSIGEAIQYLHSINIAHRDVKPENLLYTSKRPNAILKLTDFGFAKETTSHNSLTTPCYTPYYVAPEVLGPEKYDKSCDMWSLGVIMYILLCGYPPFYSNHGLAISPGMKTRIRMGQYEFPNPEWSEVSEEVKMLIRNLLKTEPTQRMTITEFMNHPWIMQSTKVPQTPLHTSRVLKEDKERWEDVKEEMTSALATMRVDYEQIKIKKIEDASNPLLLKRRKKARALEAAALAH
inactive: alvocidib 0.069 | Tubastatin A -0.078 | [1] 0.077 | defactinib -0.059 | [2] 0.025 | encorafenib -0.026 | [3] 0.046 | alisertib -0.023 | [4] 0.114 | gefitinib -0.013

LAGE3 (UniProt Q14657)
inactive: alvocidib -0.013 | Tubastatin A 0.004 | [1] -0.001 | defactinib -0.194 | [2] -0.035 | encorafenib 0.047 | [3] -0.076 | alisertib 0.224 | [4] -0.042 | gefitinib 0.107

MAP2K4 isoform 2 (UniProt P45985)
Sequence of UniProt P45985 (P45985 whole entry, looked up): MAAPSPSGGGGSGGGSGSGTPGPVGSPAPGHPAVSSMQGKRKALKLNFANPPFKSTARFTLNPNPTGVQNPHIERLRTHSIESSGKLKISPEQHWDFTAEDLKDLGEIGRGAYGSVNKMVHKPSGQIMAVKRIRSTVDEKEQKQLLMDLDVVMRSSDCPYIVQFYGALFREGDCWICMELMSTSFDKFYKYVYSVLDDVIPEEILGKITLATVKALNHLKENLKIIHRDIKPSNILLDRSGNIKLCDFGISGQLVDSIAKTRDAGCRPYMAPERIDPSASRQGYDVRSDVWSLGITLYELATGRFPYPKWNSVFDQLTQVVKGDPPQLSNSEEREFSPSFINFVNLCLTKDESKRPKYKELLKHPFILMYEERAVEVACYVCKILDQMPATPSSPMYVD
inactive: alvocidib 0.137 | Tubastatin A -0.08 | [1] 0.081 | defactinib 0.013 | [2] 0.061 | encorafenib 0.122 | [3] 0.087 | alisertib -0.069 | [4] -0.022 | gefitinib -0.032

KIF14 (UniProt Q15058)
inactive: alvocidib -0.031 | Tubastatin A -0.217 | [1] 0.032 | defactinib 0.043 | [2] 0.011 | encorafenib 0.038 | [3] 0.045 | alisertib -0.028 | [4] 0.013 | gefitinib 0.001

KMT2A isoform 3 (UniProt Q03164)
inactive: alvocidib -0.073 | Tubastatin A 0.011 | [1] -0.07 | defactinib -0.054 | [2] -0.069 | encorafenib -0.118 | [3] -0.037 | alisertib -0.371 | [4] 0.061 | gefitinib -0.172

MAP3K4 (UniProt Q9Y6R4)
inactive: alvocidib -0.027 | Tubastatin A -0.113 | defactinib 0.071 | [2] -0.018 | encorafenib -0.171 | [3] 0.128 | alisertib -0.028 | [4] -0.045 | gefitinib 0.081
active: [1] 0.366

LUC7L (UniProt Q9NQ29)
Sequence of UniProt Q9NQ29 (Q9NQ29 whole entry, looked up): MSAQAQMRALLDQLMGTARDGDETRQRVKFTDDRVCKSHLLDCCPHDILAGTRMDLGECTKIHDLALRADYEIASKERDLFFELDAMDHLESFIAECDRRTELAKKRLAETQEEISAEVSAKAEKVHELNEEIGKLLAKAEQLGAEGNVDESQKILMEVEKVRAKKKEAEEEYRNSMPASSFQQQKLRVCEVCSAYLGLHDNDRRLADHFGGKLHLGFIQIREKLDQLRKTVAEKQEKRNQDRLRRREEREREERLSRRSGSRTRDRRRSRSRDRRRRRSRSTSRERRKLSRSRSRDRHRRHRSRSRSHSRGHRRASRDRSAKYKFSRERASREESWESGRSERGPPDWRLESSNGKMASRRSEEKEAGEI
inactive: Tubastatin A 0.015 | [1] -0.117 | defactinib -0.075 | [2] 0.002 | encorafenib 0.065 | [3] -0.039 | alisertib 0.033 | [4] 0.01 | gefitinib 0.037
active: alvocidib -0.259

KRR1 (UniProt Q13601)
Sequence of UniProt Q13601 (Q13601 whole entry, looked up): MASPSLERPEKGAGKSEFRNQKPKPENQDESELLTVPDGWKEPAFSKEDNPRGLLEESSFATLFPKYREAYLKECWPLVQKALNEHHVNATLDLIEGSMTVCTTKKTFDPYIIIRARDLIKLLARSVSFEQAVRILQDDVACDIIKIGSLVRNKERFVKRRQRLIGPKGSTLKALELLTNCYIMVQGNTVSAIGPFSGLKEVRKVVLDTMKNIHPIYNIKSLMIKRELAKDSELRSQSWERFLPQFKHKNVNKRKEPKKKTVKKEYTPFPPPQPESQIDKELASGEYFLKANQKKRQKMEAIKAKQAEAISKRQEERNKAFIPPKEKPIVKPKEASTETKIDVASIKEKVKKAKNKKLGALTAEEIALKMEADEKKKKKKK
inactive: alvocidib 0.028 | Tubastatin A -0.033 | [1] -0.054 | defactinib 0.01 | [2] -0.005 | encorafenib 0.092 | [3] 0.023 | alisertib 0.032 | [4] 0.046 | gefitinib -0.014

KLC4 isoform 3 (UniProt Q9NSK0)
inactive: alvocidib -0.01 | Tubastatin A -0.091 | [1] -0.008 | defactinib 0.014 | [2] -0.084 | encorafenib 0.014 | [3] 0.007 | alisertib 0.014 | [4] 0.014 | gefitinib -0.028

MECR (UniProt Q9BV79)
inactive: alvocidib 0.018 | Tubastatin A 0.014 | [1] 0.01 | defactinib 0.007 | [2] 0.053 | encorafenib -0.06 | [3] 0.049 | alisertib 0 | [4] 0.04 | gefitinib -0.011

MDM1 (UniProt Q8TC05)
Sequence of UniProt Q8TC05 (Q8TC05 whole entry, looked up): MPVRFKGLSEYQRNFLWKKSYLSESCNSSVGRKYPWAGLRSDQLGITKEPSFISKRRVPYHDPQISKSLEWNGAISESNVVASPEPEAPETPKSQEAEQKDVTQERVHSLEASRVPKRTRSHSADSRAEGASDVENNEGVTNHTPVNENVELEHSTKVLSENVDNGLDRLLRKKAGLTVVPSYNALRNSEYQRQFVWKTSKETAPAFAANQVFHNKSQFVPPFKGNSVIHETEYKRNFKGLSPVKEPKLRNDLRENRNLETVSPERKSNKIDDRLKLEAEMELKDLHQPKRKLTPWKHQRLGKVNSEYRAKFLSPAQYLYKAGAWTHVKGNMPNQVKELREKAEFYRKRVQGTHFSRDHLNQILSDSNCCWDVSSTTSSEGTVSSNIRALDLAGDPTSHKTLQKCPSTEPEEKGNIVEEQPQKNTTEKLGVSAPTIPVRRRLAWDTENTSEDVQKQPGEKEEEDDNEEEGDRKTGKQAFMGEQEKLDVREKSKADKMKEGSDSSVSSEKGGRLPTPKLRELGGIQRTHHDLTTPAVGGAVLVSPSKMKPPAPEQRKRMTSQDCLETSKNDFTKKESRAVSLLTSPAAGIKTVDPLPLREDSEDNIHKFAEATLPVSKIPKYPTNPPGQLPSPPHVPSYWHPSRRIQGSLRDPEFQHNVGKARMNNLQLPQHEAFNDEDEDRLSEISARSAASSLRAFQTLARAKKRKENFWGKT
inactive: alvocidib -0.527 | Tubastatin A 0.007 | [1] -0.071 | defactinib -0.126 | [2] -0.328 | encorafenib 0 | [3] -0.12 | alisertib 0.018 | [4] -0.031 | gefitinib 0.14

MPP1 (UniProt Q00013)
inactive: alvocidib -0.01 | Tubastatin A -0.01 | [1] -0.007 | defactinib -0.002 | [2] 0.01 | encorafenib -0.015 | [3] 0.011 | alisertib -0.008 | [4] -0.007 | gefitinib 0

MED8 isoform 2 (UniProt Q96G25)
inactive: alvocidib 0.026 | Tubastatin A -0.048 | [1] 0.023 | defactinib -0.009 | [2] 0.045 | encorafenib 0.056 | [3] -0.113 | alisertib -0.07 | [4] 0.059 | gefitinib -0.038

MAP2K2 (UniProt P36507)
inactive: alvocidib 0.022 | Tubastatin A -0.026 | [1] 0.198 | defactinib 0.036 | [2] 0.015 | encorafenib -0.046 | [3] -0.006 | alisertib -0.013 | [4] 0.009 | gefitinib -0.013

MPDZ (UniProt O75970)
inactive: alvocidib 0.028 | Tubastatin A 0.117 | [1] 0.236 | defactinib 0.053 | [2] 0.099 | encorafenib -0.091 | [3] -0.032 | alisertib -0.167 | [4] -0.114 | gefitinib 0.228

LRCH3 (UniProt Q96II8)
inactive: alvocidib 0 | Tubastatin A -0.238 | [1] -0.003 | defactinib -0.002 | [2] 0.069 | encorafenib 0.021 | [3] 0.045 | alisertib 0.021 | [4] -0.012 | gefitinib -0.075

MORC3 (UniProt Q14149)
inactive: alvocidib -0.015 | Tubastatin A -0.098 | [1] 0.017 | defactinib 0.018 | [2] -0.028 | encorafenib 0.007 | [3] 0.038 | alisertib -0.003 | [4] 0.021 | gefitinib -0.01

KIF11 (UniProt P52732)
Sequence of UniProt P52732 (P52732 whole entry, looked up): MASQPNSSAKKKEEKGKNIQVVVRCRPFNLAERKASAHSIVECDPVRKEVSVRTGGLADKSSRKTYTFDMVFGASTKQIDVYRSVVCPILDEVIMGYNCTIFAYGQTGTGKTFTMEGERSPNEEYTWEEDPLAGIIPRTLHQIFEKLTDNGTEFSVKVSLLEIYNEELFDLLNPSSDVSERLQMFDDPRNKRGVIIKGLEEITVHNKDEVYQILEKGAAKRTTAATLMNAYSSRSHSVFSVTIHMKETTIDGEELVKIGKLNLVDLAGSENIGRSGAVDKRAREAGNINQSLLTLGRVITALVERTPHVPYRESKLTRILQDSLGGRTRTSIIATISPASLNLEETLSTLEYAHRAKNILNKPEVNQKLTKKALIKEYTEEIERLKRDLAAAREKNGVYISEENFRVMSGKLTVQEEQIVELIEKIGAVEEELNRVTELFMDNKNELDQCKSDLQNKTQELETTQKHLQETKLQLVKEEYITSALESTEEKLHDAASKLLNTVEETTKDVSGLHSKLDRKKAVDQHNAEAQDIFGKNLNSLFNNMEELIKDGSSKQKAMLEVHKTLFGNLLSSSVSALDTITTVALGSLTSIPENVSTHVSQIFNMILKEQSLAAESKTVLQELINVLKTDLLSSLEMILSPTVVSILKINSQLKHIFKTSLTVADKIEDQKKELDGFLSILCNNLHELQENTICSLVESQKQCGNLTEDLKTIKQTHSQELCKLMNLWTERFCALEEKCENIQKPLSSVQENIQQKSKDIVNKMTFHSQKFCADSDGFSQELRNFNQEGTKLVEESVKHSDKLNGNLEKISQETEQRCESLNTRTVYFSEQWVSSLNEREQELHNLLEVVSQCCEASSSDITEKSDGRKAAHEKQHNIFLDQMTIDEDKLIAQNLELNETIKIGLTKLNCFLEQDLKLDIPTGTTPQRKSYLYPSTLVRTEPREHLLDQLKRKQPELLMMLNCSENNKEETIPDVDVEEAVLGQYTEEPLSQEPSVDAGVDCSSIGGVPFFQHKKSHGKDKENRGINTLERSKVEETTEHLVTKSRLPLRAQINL
inactive: alvocidib 0.008 | Tubastatin A -0.107 | [1] 0.035 | defactinib -0.007 | [2] -0.022 | encorafenib 0.034 | [3] 0.032 | alisertib -0.013 | [4] -0.003 | gefitinib 0.016

MARK1 (UniProt Q9P0L2)
inactive: alvocidib -0.053 | Tubastatin A -0.087 | [1] -0.27 | defactinib -0.267 | [2] 0.072 | encorafenib 0.075 | [3] 0.226 | alisertib -0.007 | [4] -0.134 | gefitinib -0.004

LSG1 (UniProt Q9H089)
active: [3] 0.303
inactive: alvocidib -0.079 | Tubastatin A -0.016 | [1] -0.046 | defactinib 0.003 | [2] -0.077 | encorafenib 0.046 | alisertib -0.017 | [4] -0.028 | gefitinib -0.059

KPNA4 (UniProt O00629)
inactive: alvocidib -0.098 | Tubastatin A 0.007 | [1] 0.014 | defactinib -0.002 | [2] 0.008 | encorafenib 0.02 | [3] -0.059 | alisertib -0.007 | [4] 0.002 | gefitinib 0.013

KNOP1 (UniProt Q1ED39)
inactive: alvocidib -0.004 | Tubastatin A 0.151 | [1] 0.062 | [2] 0.337 | encorafenib -0.023 | [3] 0.022 | alisertib -0.065 | [4] 0.097 | gefitinib -0.03
active: defactinib 0.413

MLLT11 (UniProt Q13015)
inactive: alvocidib 0.056 | Tubastatin A -0.052 | [1] 0.108 | defactinib 0.086 | [2] -0.019 | encorafenib 0.138 | [3] 0.099 | alisertib 0.115 | [4] 0.067 | gefitinib 0.023

MGST3 (UniProt O14880)
Sequence of UniProt O14880 (O14880 whole entry, looked up): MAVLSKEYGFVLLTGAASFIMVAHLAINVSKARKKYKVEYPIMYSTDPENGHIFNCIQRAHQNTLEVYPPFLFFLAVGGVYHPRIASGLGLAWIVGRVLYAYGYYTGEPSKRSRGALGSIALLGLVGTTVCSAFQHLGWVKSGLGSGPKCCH
inactive: alvocidib 0.071 | Tubastatin A 0.043 | [1] 0.054 | defactinib 0 | [2] 0.029 | encorafenib -0.04 | [3] 0.052 | alisertib 0.026 | [4] -0.005 | gefitinib -0.038

MIF4GD isoform 3 (UniProt A9UHW6)
inactive: alvocidib 0.021 | Tubastatin A 0.014 | [1] 0.002 | defactinib -0.01 | [2] -0.066 | encorafenib -0.012 | [3] 0.01 | alisertib -0.037 | [4] 0.007 | gefitinib 0.049

MIPEP (UniProt Q99797)
inactive: alvocidib 0.027 | Tubastatin A 0.011 | [1] -0.03 | defactinib 0.025 | [2] -0.067 | encorafenib -0.012 | [3] 0.154 | alisertib -0.038 | [4] -0.009 | gefitinib -0.007

LLGL1 (UniProt Q15334)
inactive: alvocidib 0.026 | Tubastatin A -0.105 | [1] 0.032 | defactinib -0.013 | [2] -0.034 | encorafenib 0.052 | [3] 0.108 | alisertib -0.032 | [4] 0.121 | gefitinib -0.065

METTL7A (UniProt Q9H8H3)
inactive: alvocidib -0.079 | Tubastatin A 0.014 | [1] 0.003 | defactinib 0.011 | [2] 0.041 | encorafenib -0.041 | [3] 0.151 | alisertib -0.036 | [4] -0.01 | gefitinib -0.046

MACROD1 (UniProt Q9BQ69)
Sequence of UniProt Q9BQ69 (Q9BQ69 whole entry, looked up): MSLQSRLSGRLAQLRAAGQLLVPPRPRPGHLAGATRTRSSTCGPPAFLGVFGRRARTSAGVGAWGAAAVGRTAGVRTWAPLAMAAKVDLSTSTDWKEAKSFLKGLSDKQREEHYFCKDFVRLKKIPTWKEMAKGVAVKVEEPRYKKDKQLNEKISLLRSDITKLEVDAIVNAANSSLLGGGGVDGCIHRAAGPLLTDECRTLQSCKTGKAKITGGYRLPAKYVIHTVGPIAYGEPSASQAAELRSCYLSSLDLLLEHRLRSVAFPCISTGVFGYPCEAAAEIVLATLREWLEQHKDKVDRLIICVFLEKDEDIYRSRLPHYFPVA
inactive: alvocidib 0.12 | Tubastatin A -0.104 | [1] 0.012 | defactinib 0.039 | [2] 0.015 | encorafenib 0.029 | [3] -0.074 | alisertib -0.037 | [4] -0.001 | gefitinib 0.033

LARS (UniProt Q9P2J5)
Sequence of UniProt Q9P2J5 (Q9P2J5 whole entry, looked up): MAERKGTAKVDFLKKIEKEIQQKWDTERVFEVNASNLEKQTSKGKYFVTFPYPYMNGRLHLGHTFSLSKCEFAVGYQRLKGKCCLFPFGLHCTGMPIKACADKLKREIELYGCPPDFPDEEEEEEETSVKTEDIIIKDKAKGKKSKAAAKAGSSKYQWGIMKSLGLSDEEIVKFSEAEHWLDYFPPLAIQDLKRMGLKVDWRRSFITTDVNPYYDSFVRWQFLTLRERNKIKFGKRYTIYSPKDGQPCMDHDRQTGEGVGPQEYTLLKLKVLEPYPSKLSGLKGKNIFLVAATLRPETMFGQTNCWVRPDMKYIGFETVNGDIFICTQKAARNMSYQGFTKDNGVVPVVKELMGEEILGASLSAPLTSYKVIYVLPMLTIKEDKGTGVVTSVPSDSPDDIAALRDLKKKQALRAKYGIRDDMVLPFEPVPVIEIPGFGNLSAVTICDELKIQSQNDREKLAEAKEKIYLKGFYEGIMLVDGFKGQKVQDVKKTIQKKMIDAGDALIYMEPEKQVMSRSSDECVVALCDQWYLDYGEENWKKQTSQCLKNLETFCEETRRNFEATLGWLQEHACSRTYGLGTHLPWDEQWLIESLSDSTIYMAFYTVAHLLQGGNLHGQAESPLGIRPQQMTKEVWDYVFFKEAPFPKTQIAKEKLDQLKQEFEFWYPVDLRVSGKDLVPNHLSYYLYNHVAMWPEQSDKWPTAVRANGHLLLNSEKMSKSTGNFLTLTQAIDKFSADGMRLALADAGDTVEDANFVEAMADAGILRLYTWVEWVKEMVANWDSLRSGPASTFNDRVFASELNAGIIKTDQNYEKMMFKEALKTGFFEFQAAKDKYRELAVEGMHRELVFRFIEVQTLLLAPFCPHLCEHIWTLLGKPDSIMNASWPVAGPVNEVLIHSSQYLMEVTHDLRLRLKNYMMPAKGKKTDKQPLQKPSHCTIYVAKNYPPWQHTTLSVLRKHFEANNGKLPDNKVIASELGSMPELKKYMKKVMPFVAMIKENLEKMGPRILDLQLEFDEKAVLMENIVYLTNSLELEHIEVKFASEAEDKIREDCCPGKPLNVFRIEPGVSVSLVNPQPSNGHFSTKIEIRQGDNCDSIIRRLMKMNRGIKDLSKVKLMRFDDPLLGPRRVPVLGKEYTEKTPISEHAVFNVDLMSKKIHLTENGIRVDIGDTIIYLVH
inactive: alvocidib 0.051 | Tubastatin A -0.153 | [1] 0.006 | defactinib 0.023 | [2] -0.054 | encorafenib 0.001 | [3] 0.097 | alisertib 0.01 | [4] -0.013 | gefitinib -0.007

MANEA (UniProt Q5SRI9)
inactive: alvocidib -0.078 | Tubastatin A -0.08 | [1] -0.016 | defactinib 0.062 | [2] -0.09 | encorafenib 0.028 | [3] -0.07 | [4] 0.041
